Lamin A splicing: modulators of lamin A splicing; AID 1487; 200,000 tested, 0.01% active; HeLa LMNA splicing GFP/RFP minigene ratio, 48 h; Potency, µM (titrated, usually from 46.1 µM), without a hit: at the top dose ratio change, negative = inhibition, hits mostly inhibitors; active = well fitted inhibition curve with a large enough effect in the signal ratio, with a control signal flat, not every such curve was filed as active; inconclusive = small, poorly fitted or top-dose-only effect, or effect the other way, or a change in a side signal; the % refers to the signal ratio; note: potency is the fitted concentration of half-maximal effect
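S3 HeLa stable clones carrying a lamin A-EGFP splicing minigene plus DsRed2 were seeded at 600 cells/well in Opti-MEM with 2% FBS, pin-dosed and incubated 48 h at 37°C. Acumen cytometry (488 nm) gave the GFP/RFP total-intensity ratio.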
PNC inhibitor: perinucleolar compartment assembly inhibition. PC3M PTB-GFP, PNC prevalence imaging, 16 h; active compounds read low. activity change (PNC), negative = inhibition, % at 10 µM. 140,000 tested, 3.1% active;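 active = readout at or below -70, meaning at least 70% loss of cells showing the perinucleolar compartment, a nuclear body marking cancer cells; inconclusive = readout between -30 and a set limit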;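 note: plate controls were DMSO wells for no effect and camptothecin positive control wells for full effect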
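PC3M cells stably expressing PTB-GFP, 750–1000 cells/well, treated 16 h at 37 °C with compound (23 nl of library stock), in duplicate. After paraformaldehyde fixation and Hoechst stain, imaged at 20x; PNC prevalence scored by image analysis.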
HPGD inh: HPGD (human) dehydrogenase inhibition. P15428. purified HPGD, NADH fluorescence kinetic, PGE2 substrate. Potency, µM, inactives show at the top dose activity change, negative = inhibition, most hits filed as inhibitors. 150,000 tested, 4.3% active. AID 894; note: potency is the fitted concentration of half-maximal effect
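NADH formation kinetics: reaction with 30 uM PGE2 and 1 mM NAD+ (final), 20 nM enzyme, Tris-HCl pH 8 with Tween 20, after 15 min compound preincubation at room temperature. Fluorescence change, last versus first of five reads.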
ALDH1A1 inh: blocks purified human ALDH1A1 activity; P00352; Potency, µM (top dose mostly 75.3 µM), without a hit: at the highest dose activity, negative = inhibition, hits mostly inhibitors; 220,000 tested, 7.3% active; Purified ALDH1A1, NADH fluorescence, propionaldehyde substrate;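 note: potency is the fitted concentration of half-maximal effect; plate controls were no enzyme wells and a reference inhibitor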
12-hLO inh: inhibitors of human 12-lipoxygenase (ALOX12); P18054; purified 12-hLO, xylenol orange hydroperoxide absorbance; Potency, µM (titrated, usually from 57.1 µM), for inactives: at the top dose activity change, negative = inhibition, most hits filed as inhibitors; 150,000 tested, 0.12% active; AID 1452; active = well fitted inhibition curve with a large enough effect; inconclusive = small, poorly fitted or top-dose-only effect; note: potency is the fitted concentration of half-maximal effect; nearly all actives have a fitted effect of over 55% in size
Target sequence (P18054 whole entry, looked up): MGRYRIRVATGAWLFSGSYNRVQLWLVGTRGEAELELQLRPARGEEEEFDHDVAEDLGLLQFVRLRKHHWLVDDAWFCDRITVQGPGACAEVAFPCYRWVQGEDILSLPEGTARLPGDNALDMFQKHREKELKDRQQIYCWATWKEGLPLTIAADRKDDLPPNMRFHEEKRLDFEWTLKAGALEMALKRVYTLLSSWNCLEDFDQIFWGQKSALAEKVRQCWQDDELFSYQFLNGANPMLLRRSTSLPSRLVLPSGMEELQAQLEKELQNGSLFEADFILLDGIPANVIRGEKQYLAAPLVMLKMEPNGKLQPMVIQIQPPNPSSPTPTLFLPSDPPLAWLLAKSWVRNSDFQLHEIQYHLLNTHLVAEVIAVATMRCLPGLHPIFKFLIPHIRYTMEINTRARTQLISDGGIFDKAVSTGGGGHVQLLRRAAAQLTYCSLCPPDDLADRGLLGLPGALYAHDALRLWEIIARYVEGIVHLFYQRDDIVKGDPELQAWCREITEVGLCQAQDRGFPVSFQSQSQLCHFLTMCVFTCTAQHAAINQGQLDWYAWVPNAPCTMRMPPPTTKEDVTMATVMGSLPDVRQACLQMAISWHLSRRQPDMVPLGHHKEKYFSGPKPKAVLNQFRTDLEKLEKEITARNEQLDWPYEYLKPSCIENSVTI
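150 nM 12hLO, 25 mM Hepes pH 7.0 + 0.01% Triton X-100; cpd preinc 15 min RT; 40 uM arachidonic acid, 30 min RT; Fe-XO 30 min; A573/A405 ratio as read-out.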
* hit, by the source's call; [ ] = remark or other dose. Sampled rows, rich in hits. Any-hit rate of the full collection: about 10%. Unless noted, calls come from the whole dose curve; as a rule, active = well fitted inhibition curve with a large enough effect (not every such curve was filed as active); inconclusive = small, poorly fitted or top-dose-only effect, or another doubt; inactive = no such curve, though single readings can be large or run the other way. Unless noted, % is set by controls: 0 for no effect and ±100 for the full control effect.

What do the screens show for `COCCCNC(=S)NNC(=S)Nc1cccc(Cl)c1`?
ALDH1A1 inh: 4.5µM*

How did COCC(=O)N1CCC[C@@]2(CCN(C(=O)Nc3ccc(OC)cc3)C2)C1 do in these assays?
HPGD inh: -6%; ALDH1A1 inh: 1%; 12-hLO inh: 0%

How did O=C(NCc1ccc(Cl)cc1)C(=O)NCC(c1ccc2c(c1)OCO2)N1CCOCC1 (stereo unspecified) do in these assays?
Lamin A splicing: -2%[46 µM]

What do the screens show for `COc1ccc(N2CN=C3SCC(=O)N3C2)cc1`?
Lamin A splicing: 1%; PNC inhibitor: inconclusive; HPGD inh: -2%; ALDH1A1 inh: 1%; 12-hLO inh: -1%

Results for CC12CCC3c4ccc(OCc5ccccc5)cc4CCC3C1CC(O)C2O (stereo unspecified) ?
HPGD inh: -4%; ALDH1A1 inh: -15%; 12-hLO inh: -1%

How did CCCC(c1nnnn1CC(=O)OCC)N(Cc1cc2c(C)cc(C)cc2[nH]c1=O)C1CCCC1 (stereo unspecified) do in these assays?
Lamin A splicing: inconclusive; PNC inhibitor: -2; HPGD inh: -19%; ALDH1A1 inh: 8.9µM*; 12-hLO inh: -1%

Results for CCC(C)NC(=O)c1ccc(CSCc2cccc(F)c2)o1 (stereo unspecified) ?
Lamin A splicing: -10%; PNC inhibitor: -21; HPGD inh: -16%; ALDH1A1 inh: inconclusive; 12-hLO inh: 3%

Results for O=C(O)c1ccc(F)c(S(=O)(=O)Nc2cccc(F)c2)c1 ?
HPGD inh: 0%; ALDH1A1 inh: 7%; 12-hLO inh: -3%

How did COc1ccc(N2C(=O)[C@@H]3[C@H](C2=O)[C@H]2c4ccccc4C=CN2[C@@H]3C(C)=O)cc1 do in these assays?
Lamin A splicing: -6%; PNC inhibitor: 34; HPGD inh: inconclusive; ALDH1A1 inh: 32µM*; 12-hLO inh: -2%

What do the screens show for `CC(C)C[C@@H](CC(=O)N[C@@H](CCC(=O)O)CC(=O)O)NC(=O)[C@@H]1CCCC[C@H]1NC(=O)C[C@H](CCCN)NC(=O)C[C@H](Cc1c[nH]c2ccccc12)NC(=O)[C@@H]1CCCC[C@H]1N`?
HPGD inh: -1%; ALDH1A1 inh: -9%; 12-hLO inh: 1%

How did O=C(Nc1ccc2c(c1)OCO2)c1cc2n(n1)C(C(F)(F)F)CC(c1ccccc1)N2 (stereo unspecified) do in these assays?
Lamin A splicing: 0%; PNC inhibitor: 53; HPGD inh: -8%; ALDH1A1 inh: 0%; 12-hLO inh: -5%

How did CNC(=S)N/N=C1\C(=O)c2cccc3cccc1c23 do in these assays?
Lamin A splicing: inconclusive; PNC inhibitor: -11; HPGD inh: -16%; ALDH1A1 inh: inconclusive; 12-hLO inh: 5%

What do the screens show for `Cc1cc(S(=O)(=O)N(Cc2ccccc2Cl)c2ccc3c(c2)CCC3)ccc1-n1cnnn1`?
Lamin A splicing: 19%; PNC inhibitor: inconclusive; HPGD inh: -4%; ALDH1A1 inh: 5µM*; 12-hLO inh: 4%

What do the screens show for `CC(C)CCNC(=O)c1ccc2nc(CCc3ccccc3)oc2c1`?
Lamin A splicing: 9%[46 µM]

What do the screens show for `Cc1cc(C)nc(SCc2nnc(SCC#N)n2-c2cccc(Cl)c2)n1`?
Lamin A splicing: inconclusive; PNC inhibitor: -8; HPGD inh: 16µM*; ALDH1A1 inh: 9%; 12-hLO inh: -1%

What do the screens show for `COC(=O)C1=C(C)Nc2nnnn2C1c1cc(OC)ccc1OC` (stereo unspecified)?
Lamin A splicing: 9%; PNC inhibitor: inconclusive; ALDH1A1 inh: 2%; 12-hLO inh: 1%

What do the screens show for `CCCCCCCCCCCCCCCC(=O)NCCCC(=O)O`?
HPGD inh: -3%; ALDH1A1 inh: 6%; 12-hLO inh: -2%

Results for Cc1nc2ccccc2n1CCCOc1ccccc1 ?
Lamin A splicing: inconclusive; PNC inhibitor: -105*; HPGD inh: -4%; ALDH1A1 inh: -7%; 12-hLO inh: -4%

Results for Cc1ccc(N=C2NC(=O)S/C2=C\c2ccco2)cc1 ?
Lamin A splicing: -7%; PNC inhibitor: 1; HPGD inh: 22µM*; ALDH1A1 inh: 0%; 12-hLO inh: inconclusive

How did CC(=O)Nc1ccc(S(=O)(=O)N2CCN(Cc3ccccc3[N+](=O)[O-])CC2)cc1 do in these assays?
ALDH1A1 inh: 22µM*

Results for Cc1ccc(S(=O)(=O)/N=C/c2ccc(N(C)C)cc2)cc1 ?
Lamin A splicing: -15%; PNC inhibitor: 29; HPGD inh: -17%; ALDH1A1 inh: 13µM*; 12-hLO inh: -2%

Results for CC(C)(C)c1ccc(S(=O)(=O)N2CCCCC2C(=O)NCc2ccccn2)cc1 (stereo unspecified) ?
Lamin A splicing: inconclusive; PNC inhibitor: inconclusive; HPGD inh: -14%; ALDH1A1 inh: 4µM*; 12-hLO inh: -5%

Results for Cc1ccccc1OCC1CN(CN2CCOCC2)C(=O)O1 (stereo unspecified) ?
Lamin A splicing: 2%; PNC inhibitor: -87*; HPGD inh: -1%; ALDH1A1 inh: 3%; 12-hLO inh: 3%

What do the screens show for `COC(=O)N[C@@H](CCc1ccccc1)[C@]1(C(=O)OC)CCCC1=O`?
HPGD inh: -1%; ALDH1A1 inh: 2%

How did Cc1cccc(C)c1NC(=O)N1C2CCCC1CC(NC(=O)C(C)(C)C)C2 (stereo unspecified) do in these assays?
Lamin A splicing: inconclusive; PNC inhibitor: -96*; HPGD inh: -2%; ALDH1A1 inh: 15%; 12-hLO inh: 4%

Results for Cc1nc(SCC(=O)NCCc2ccccc2)c2oc3ccccc3c2n1 ?
Lamin A splicing: -3%[0.0737 µM]; PNC inhibitor: -100*; HPGD inh: -20%; ALDH1A1 inh: -1%; 12-hLO inh: 7%

Results for COC(=O)c1cccc(-c2ccc(C(c3c(C)[nH][nH]c3=O)c3c(C)[nH][nH]c3=O)o2)c1 ?
Lamin A splicing: -18%[46 µM]; ALDH1A1 inh: 6.3µM*

How did COc1ccccc1NS(=O)(=O)c1cc(NC(=O)c2ccc(=O)[nH]c2)ccc1N1CCOCC1 do in these assays?
Lamin A splicing: 1%; PNC inhibitor: 17; HPGD inh: -2%; ALDH1A1 inh: 3%; 12-hLO inh: -3%

How did CCN(Cc1ccccc1)C(=O)CSc1nncn1C do in these assays?
Lamin A splicing: inconclusive; ALDH1A1 inh: 32µM*

What do the screens show for `O=C1C2C3C=CC(C3)C2C(=O)N1c1ccc2c(c1)OCO2` (stereo unspecified)?
Lamin A splicing: -6%; PNC inhibitor: -13; HPGD inh: -19%; ALDH1A1 inh: inconclusive; 12-hLO inh: -7%

What do the screens show for `COC(=O)c1ccc(C(NC(=O)OCc2ccccc2)/C(F)=C/[C@@H](C)C(=O)N[C@@H](CO)Cc2ccccc2)cc1` (stereo partly specified)?
HPGD inh: -8%; ALDH1A1 inh: -6%; 12-hLO inh: 0%

Results for C[C@H]1COc2c(N3CCN(C)CC3)c(F)cc3c(=O)c(C(=O)NCc4ccco4)cn1c23 ?
HPGD inh: -18%; ALDH1A1 inh: inconclusive

How did CCCCOc1ccc(/C=C/C(=O)OCC(=O)NC(=O)NCC(C)C)cc1OCC do in these assays?
Lamin A splicing: -7%; PNC inhibitor: -112*; HPGD inh: inconclusive; ALDH1A1 inh: inconclusive; 12-hLO inh: 6%

Screening data (PubChem)
